The values below come from PubChem BioAssay AID720554 (ICCB-Longwood Screening Facility, Harvard Medical School, 2013).

Molecules are shown by their SMILES. Among all 12,000 compounds or so, about 45 (0.4%) were called active. Rule as the data show it: active = inhibition mostly above about 83% (no sharp cut-off); inactive = mostly below about 52%. The list comes from a sample in which actives are over-represented; it also holds similar structures and randomly drawn compounds.

Assay [1] in a line: BmaI1 acyl-homoserine lactone synthase inhibition – biochemical, fluorescence intensity, with counterscreen (AID 720554). Particulars: BmaI1 enzyme assay, measured here: counterscreen fluorescence % control, concentration not given here. In general terms: The purpose of a counterscreen is to sort out artefacts and off-target activity.
Assay [2] concerns acyl-homoserine lactone synthase BmaI1 (Burkholderia mallei ATCC 23344). The assay is described as above. To be noted: BmaI1 enzyme assay, stronger effect = higher value, concentration not given here.

By inhibition is commonly meant the relative decrease from the control value, in per cent.

With `CC1CC(C)CN(C(=O)c2cc3ccccc3oc2=O)C1` (centres undefined), the inhibition in assay [1] was 9%; in assay [2], 8.5% (inactive).

With `Cc1cc(C(=O)Cn2cnc3sccc3c2=O)c(C)n1C1CC1`, the figures for the inhibition in assay [1] and in assay [2] were 8.5% and 16.5% (inactive), respectively.

On to `Cc1nc(N2CCCCC2)sc1C1Sc2ccccc2NC1=O` (centres undefined), for which the inhibition in assay [1] was -5%; in assay [2] it was -2.5% (inactive).

Turning to `O=C(CN1C(=O)c2ccccc2S1(=O)=O)N1N=C(c2ccc(Cl)cc2)CC1c1ccco1` (centres undefined), the inhibition in assay [1] is 10.5%; in assay [2], 15% (inactive).

Consider `CCN(CC)S(=O)(=O)c1ccc2c(c1)nc(CCC(=O)N1CCN(c3ccccc3)CC1)n2CC`, for which the inhibition was 10.5% in assay [1] and 17% (inactive) in assay [2].

`O=CN1CCN(C(=S)Nc2ccc(Cl)cc2Cl)CC1`: the inhibition in assay [1] is 9%; in assay [2] it was -3% (inactive).

In the case of `N#CCC(=O)Nc1ccc(C(=O)NCc2ccccc2)cc1`, the results for the inhibition in assay [1] and in assay [2] were 21.5% and 29.5% (inactive), respectively.

Consider `CCn1c(Cn2cc(S(=O)(=O)N3CCCC3)ccc2=O)nc2cc(S(=O)(=O)N(C)C)ccc21`, for which the inhibition in assay [1] was 1%; in assay [2], 8.5% (inactive).

With `Cc1cc(C)n(-c2ccc(C(=O)OCC(=O)NCC3CCCO3)cc2)n1` (centres undefined), the inhibition is 9% in assay [1] and 8% (inactive) in assay [2].

With `Cc1cc(O)c(CN2CC=C(c3ccccc3)CC2)cc1C(C)C`, the inhibition in assay [1] was -16%; in assay [2], -85.5% (active).

For the compound `N#CC1=C(N)N(c2ccccc2)C(=O)C1`, the results for the inhibition in assay [1] and in assay [2] were 0% and -10.5% (inactive), respectively.

Take `FC(F)(F)c1nc(NNC(=S)NCC2CCCO2)c2ccccc2n1` (centres undefined): the results for the inhibition in assay [1] and in assay [2] were 25% and 100% (active), respectively.

Take `COc1cccc(N2C(=O)CC(n3nc(Nc4cccc(C)c4)sc3=S)C2=O)c1` (centres undefined): the inhibition in assay [1] is 27.5%; in assay [2], 102% (active).

Regarding `Nc1ccc(S(=O)(=O)CCSS(=O)(=O)c2ccc(N)cc2)cc1`, the inhibition in assay [1] is 0.5%; in assay [2] it was 88% (active).

As to `O=C(N/N=C/c1sc(N2CCCCC2)nc1-c1cccs1)c1ccccc1`, the inhibition in assay [1] was -8.5%; in assay [2], 17% (inactive).

Take `CCCn1c(SCCCC(=O)c2cccs2)n[nH]c1=O`: the inhibition is -0.5% in assay [1] and 5.5% (inactive) in assay [2].

As for `Cc1ccc(C(=O)NCCN2C(=O)S/C(=C\c3ccc(F)cc3)C2=O)cc1NC(=O)c1ccco1`, the inhibition in assay [1] is -9.5%; in assay [2], 6.5% (inactive).

For `FC(F)Oc1ccc(NC(=S)NC2CCCC2)cc1`, the inhibition in assay [1] is -10.5%; in assay [2] it was -12.5% (inactive).

`COc1ccc(C(=O)Nc2nccs2)c(F)c1`: the inhibition in assay [1] was 6.5%; in assay [2], 9.5% (inactive).

With `Cc1cc(C)nc(SCC(=O)OCCN2C(=O)c3ccccc3C2=O)n1`, the inhibition in assay [1] was 9.5%; in assay [2], 18% (inactive).

As for `O=C(O)CCN(Cc1ccccc1)S(=O)(=O)c1cccs1`, the inhibition is 1.5% in assay [1] and 11% (inactive) in assay [2].

Take `CN(C)S(=O)(=O)c1cccc(COC(=O)c2cn(-c3ccccc3)nc2-c2cccs2)c1`: the inhibition in assay [1] was -2.5%; in assay [2], 8.5% (inactive).

For `COc1ccc(COc2ncnc3ccccc23)cc1F`, the figures for the inhibition in assay [1] and in assay [2] were 1% and 19.5% (inactive), respectively.

In the case of `CC1=C(C(=O)O)N2C(=O)[C@@H](NC(=O)[C@H](N)c3ccccc3)[C@H]2SC1`, the inhibition is 7.5% in assay [1] and -7% (inactive) in assay [2].

Take `Oc1c(C(c2cccnc2)N2CCOCC2)ccc2cccnc12` (centres undefined): the inhibition is 28.5% in assay [1] and 105% (active) in assay [2].

Regarding `Fc1ccccc1NC(=S)N/N=C/c1cn(-c2ccccc2)nc1-c1cc2ccccc2o1`, the inhibition in assay [1] was 2.5%; in assay [2], 6% (inactive).

Take `O=C(c1cc(-c2ccccc2)nn1-c1ccccc1)N(C1CC1)C1CCS(=O)(=O)C1` (centres undefined): the values for the inhibition in assay [1] and in assay [2] were 2% and 7% (inactive), respectively.

For the compound `COc1cc2c(cc1NC(=O)C(C)Sc1nncn1C)oc1ccccc12` (centres undefined), the inhibition in assay [1] is -6.5%; in assay [2], 16.5% (inactive).

Consider `COC(=O)c1c(C)oc(C)c(C(=O)OC)c1=O`, for which the inhibition was 2.5% in assay [1] and 1.5% (inactive) in assay [2].

`CC(C)(C)c1ccc(C(=O)NCCc2ccccn2)cc1`: the inhibition in assay [1] was 2%; in assay [2] it was 5.5% (inactive).

As for `O=C(OCC1CCCCC1)c1n[nH]c2ccccc12`, the results for the inhibition in assay [1] and in assay [2] were 12.5% and 30.5% (inactive), respectively.

Consider `O=C1c2ccccc2C(=O)N1/N=C/c1ccc(-c2ccccc2Br)o1`, for which the results for the inhibition in assay [1] and in assay [2] were 2.5% and 4.5% (inactive), respectively.

Turning to `Cc1ccc(SCC(=O)NC(=O)C(C)C)cc1C`, the figures for the inhibition in assay [1] and in assay [2] were 8% and 14.5% (inactive), respectively.

As for `Cc1ccccc1N1C(=O)Cc2ccccc2C1=O`, the values for the inhibition in assay [1] and in assay [2] were 2% and 16.5% (inactive), respectively.

For `Cn1c(Cc2nnc3n2-c2ccccc2SC3)nc2ccccc21`, the inhibition in assay [1] is -1%; in assay [2], 28.5% (inactive).

Regarding `S=c1[nH]cc2ccccn12`, the values for the inhibition in assay [1] and in assay [2] were 5.5% and 96.5% (active), respectively.

In the case of `CC1(C)CC(NCc2cc(Cl)c3c(c2)OCCCO3)CC(C)(C)N1`, the inhibition in assay [1] was 4.5%; in assay [2], 10% (inactive).

`CN1CCN(C(c2ccccn2)c2c(-c3ccccc3)n(O)c3ccccc23)CC1` (centres undefined): the inhibition was 17% in assay [1] and 105% (active) in assay [2].

Consider `CCn1c(CCC(=O)N2CCN(c3ccccn3)CC2)nc2cc(S(N)(=O)=O)ccc21`, for which the inhibition was -0.5% in assay [1] and 98% (active) in assay [2].

As for `Cc1cc(C(=O)OCC(=O)c2ccc(NC(=O)CC(C)C)cc2)no1`, the inhibition is 14.5% in assay [1] and 13.5% (inactive) in assay [2].

Turning to `CN(C(=O)c1ccco1)C1(c2ccccc2Cl)CCCCC1=O` (centres undefined), the inhibition in assay [1] is 5.5%; in assay [2] it was 9.5% (inactive).

Regarding `COc1ccc2c(CN3CC=C(c4ccccc4)CC3)cc(=O)oc2c1`, the results for the inhibition in assay [1] and in assay [2] were 8% and 4.5% (inactive), respectively.

Regarding `COC(=O)c1ccc(C(c2cc3c(cc2O)OCO3)N2CCN(c3ccccc3)CC2)cc1` (centres undefined), the inhibition is 24% in assay [1] and 83% (active) in assay [2].

With `CCOc1ccc(O)c(C=NC2CCCC2)c1`, the inhibition in assay [1] is 2.5%; in assay [2] it was 2.5% (inactive).

As for `Cc1ccc(NNC(=S)NCC2CCCO2)c(C)c1` (centres undefined), the inhibition in assay [1] was 6.5%; in assay [2], 10% (inactive).

For `Cc1cc(=O)[nH]c(NNC(=S)Nc2ccc(S(=O)(=O)N3CCOCC3)cc2)n1`, the inhibition in assay [1] is 10%; in assay [2] it was 72% (inactive).

As to `CC(Sc1nnc(-c2ccccc2)o1)C(=O)N(C)c1ccccc1` (centres undefined), the inhibition in assay [1] was 9%; in assay [2] it was 7% (inactive).
